Screening results as filed in PubChem.
CRFBP-R2 block: antagonists of CRF-BP/CRF-R2 complex, primary screen, cell-based, HEK293, calcium dye fluorescence, uHTS; 350,000 compounds, 0.59% hits; inhibition, % at 11.8 µM; CRF-induced calcium fluorescence;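 active means inhibition of the ligand-induced calcium signal above about 50% at the single tested concentration, limit read from the data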
CRFR2-BP ag: agonists of CRF-BP/CRF-R2 complex, primary screen, cell-based, HEK293, calcium dye fluorescence, uHTS; AID 588473, 2011; 350,000 compounds, 0.46% hits; calcium dye fluorescence (FLIPR); percent of saturating CRF peptide response; activation, % at 13.2 µM;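 active means activation of at least 50%, plus an integration ratio under a set limit after plate pattern correction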;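 further: plate controls were neutral control wells without compound for no effect and CRF at EC100 for full effect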
cardiac RTF act: cardiac RTF calcium sensitivity activators, primary screen, biochemical, IANBD-TnC fluorescence, EC20 calcium; 340,000 compounds, 0.24% hits; activation, % at 7.2 µM; IANBD-labeled TnC RTF fluorescence at EC20 calcium; 0% EC20 calcium, 100% full calcium;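 active means activation above the mean over all tested compounds plus 3 SD, cut at about 30% in these data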;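 further: rise in fluorescence read as greater calcium sensitivity of cardiac thin filaments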
Myeloid diff MLP: induction of myeloid progenitor differentiation, primary screen, cell-based, flow cytometry, MLPCN library | calls only at 10 µM | AID 624256, 2012 | 360,000 compounds, 1% hits | ER-HoxA9 myeloid progenitors, lysozyme-GFP differentiation;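 active means normalized GFP-positive differentiation at or above the plate's own cutoff, the solvent-only control mean plus 3 SD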;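 further: cells exposed to compound for four days before flow analysis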
RTF Ca sens inh: cardiac RTF calcium sensitivity inhibitors, primary screen, biochemical, IANBD-TnC fluorescence, EC70 calcium | Troponin I, cardiac muscle (Homo sapiens) + Troponin T, cardiac muscle (Homo sapiens) + … | inhibition, % at 7.15 µM | IANBD-labeled cardiac RTF, Ca2+ fluorescence | 340,000 compounds, 0.12% hits | AID 493244, 2011;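 active means inhibition above the mean inhibition of all tested compounds plus 3 SD, cut at about 17% in these data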;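 further: assay run at fixed EC70 calcium of 1.6 mM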
An asterisk follows results filed as active; i = inactive; u = inconclusive; x = no result shown; + = active, no number. This is a sample that favours compounds with a hit; in the whole collection about 2.2% have one here.

SMILES	CRFBP-R2 block	CRFR2-BP ag	cardiac RTF act	Myeloid diff MLP	RTF Ca sens inh
FC(F)c1nc2ccccc2[nH]1	19	-1	-2	i	-2
O=S(=O)(Nc1ccc(-n2cnnn2)cc1)c1cccs1	5	2	-2	i	-4
CCOC(=O)c1c(C)[nH]c(C(=O)OCC(=O)Nc2sc(C(=O)N(C)C)c(C)c2C(=O)OCC)c1C	87*	3	-16	i	-23
COc1ccc(NC(=S)NCc2cccnc2)cc1	92*	1	-2	i	3
N#Cc1ccc(C(=O)Nc2nnc(-c3cccs3)o2)cc1	17	1	0	i	-4
COc1ccc(CCC(=O)NC(C)C)cc1	17	-1	1	+	-1
CN=c1sc2ccccc2n1CC(O)COCc1ccco1 (stereo not drawn)	-13	-1	-5	+	-1
CN1OC[C@@H]2CN[C@H](c3ccc(-c4cc5ccccc5o4)cc3)C[C@@H]21	-4	0	x	i	x
COc1ccc(N2C(=O)CC(c3ccc([N+](=O)[O-])cc3)C2=O)cc1 (stereo not drawn)	63*	2	-2	i	-8
CCOC(=O)c1nnc(-c2ccccc2)nc1N1CC(C)OC(C)C1 (stereo not drawn)	56*	-1	1	i	-11
CC1=NN(C(=O)c2ccc(Br)cc2)C(O)(C(F)(F)OC(F)(F)F)C1 (stereo not drawn)	50*	0	-1	i	2
COc1ccc(Nc2nc(N)nc(CSC(=S)N3CCCCC3C)n2)cc1 (stereo not drawn)	-17	0	-1	i	1
COc1cc(/C=C(\C#N)c2nnc(N3CCOCC3)n2-c2ccccc2)ccc1O	8	14	-2	i	2
Cc1nnc(N2CCC(C(=O)N3CCCCC3)CC2)c2nn(-c3ccc(Cl)cc3)c(C)c12	-2	-1	-3	u	1
COc1ccccc1Oc1ccc(N2CC(C(=O)OCC(=O)c3ccccc3)CC2=O)cc1 (stereo not drawn)	-2	2	-3	i	-4
COc1ccc(CN(C(=O)c2snc(C(N)=O)c2N)C(C(=O)NC2CCCC2)c2ccc(OC)cc2)cc1 (stereo not drawn)	4	-1	-6	i	5
O=C1CC(N2CCc3ccccc32)C(=O)N1c1ccc(F)cc1 (stereo not drawn)	10	0	3	i	-12
Cn1c(=O)c2c(nc(CN3CCc4ccccc4C3)n2Cc2cccc(Cl)c2)n(C)c1=O	2	-5	-3	+	3
CC(=C1SC(=S)NC1=O)c1ccccc1	33	-4	-5	i	-2
Fc1ccc(OCCCCCn2ccnc2)cc1	55*	1	-1	x	3
COc1cc2c(cc1NC(=O)COC(=O)CNC(=O)c1ccccc1)oc1ccccc12	76*	1	-3	i	10
COC(C/C=C/C(=O)[C@H](C)OCc1ccccc1)OC	29	1	7	i	-6
COCCN(Cc1ccc(F)cc1)C(=O)c1cc2ccccc2oc1=O	10	-5	-1	i	-1
Cc1ccc(CSc2nnc(SCC(=O)N/N=C/C=C/c3ccco3)s2)cc1	-3	-2	1	i	3
Cc1ccc(Nc2ncnc3sc(C)c(C)c23)cc1C	-16	-1	5	+	6
SMILES	CRFBP-R2 block	CRFR2-BP ag	cardiac RTF act	Myeloid diff MLP	RTF Ca sens inh
Cc1ccc(CNc2ccc3c(c2)OCO3)cc1	-20	12	39*	+	-61
Cc1ccc(C)c(S(=O)(=O)C(C#N)c2nc3ccccc3nc2N2CCOCC2)c1 (stereo not drawn)	63*	6	-1	i	-4
C[C@H](NC(=O)c1nc[nH]c1C(=O)N(C)Cc1ccccc1)C(=O)OC(C)(C)C	-2	-3	-2	i	5
O=C(NCCc1ccccc1)c1ccc2[nH]c(=O)c(=O)[nH]c2c1	-6	-1	-1	i	6
CCCCn1c(N)c(N(CC)C(=O)C2=COCCO2)c(=O)[nH]c1=O	2	-2	3	i	-4
O=[N+]([O-])c1ccc(O)c(Nc2ncnc3ccc(Br)cc23)c1	66*	52*	-6	i	-1
CC(/C=N/NC(=O)c1ccc(Cn2cc([N+](=O)[O-])cn2)o1)=C\c1ccccc1	7	3	-5	i	-14
CCc1ccc(C(=O)CN2C(=O)NC(C)(CCc3ccccc3)C2=O)cc1 (stereo not drawn)	-39	0	9	i	-6
COC(=O)CSC1=C(C#N)C(c2ccc(Cl)cc2)C(C(=O)OC)C(=O)N1 (stereo not drawn)	58*	-1	-5	i	-13
CCC(=O)N1CCCC1(C)C(=O)NCc1ccc(SC)cc1 (stereo not drawn)	x	x	x	i	x
COc1ccc(NC(=O)c2cc3ccc(O)cc3o/c2=N\O)cc1	-2	8	-3	i	4
CC1=C(C)/C(=N\OS(=O)(=O)c2ccccc2)C=CC1=O	-15	57*	-4	x	-3
O=C(Nc1ccccc1C(=O)Nc1nnc(C(F)(F)F)s1)c1ccccc1	37	60*	-4	i	0
CC(=O)Nc1cc[n+](C(C)C(=O)c2ccc(Br)cc2)cc1 (stereo not drawn)	7	0	-5	+	-2
CC(C)(C)[C@@H]1COC(=O)[C@H](Cc2ccc(F)cc2)C/C=C\C[C@@H](CC(=O)NCCO)C(=O)N1	-7	-1	4	i	10
CCOc1ccccc1N=C1SC(CC(=O)Nc2ccc(OC)cc2OC)C(=O)N1CCC1=CCCCC1 (stereo not drawn)	57*	-2	0	i	3
CCOC(=O)/C(=C\C=C1/Sc2cc(OCC)c(OCC)cc2N1CC)C(C)=O	-414	322*	516*	+	i
c1ccc(Nc2cccc(Nc3ccccc3)c2)cc1	36	-2	-5	i	10
COC(=O)C1=C(C)N(Cc2ccccc2)C(=NCc2ccccc2)N[C@H]1c1cccc(F)c1	-5	4	8	i	-9
Cc1ccc(N2CC(C(=O)NC3CCC(C)CC3)CC2=O)cc1 (stereo not drawn)	67*	1	2	i	-5
CC1CCc2c(sc(NS(=O)(=O)c3ccccc3)c2C(=O)OC(C)C)C1 (stereo not drawn)	-9	2	9	i	5
CCS(=O)(=O)c1nc(S(=O)(=O)c2ccc(C)cc2)c(N2CCOCC2)s1	-16	0	0	i	-7
C[C@H](NC(=O)[C@@H]1Cc2ccccc2CN1)C(=O)NC1CCCCC1	93*	0	9	i	-4
